In PubChem BioAssay (NCATS):
Values joined by “and” are separate entries in the source; they are usually repeats but may differ in a detail not shown here. Equal entries are not always repeated. Results filed as inconclusive are left out. The source holds several records for some structures; these can differ, active in one and inactive in another. Active and inactive are the calls of the source. Unless noted, calls follow the shape of the dose curve; as a rule, active = well fitted curve in the direction sought with a large enough effect; inconclusive = small, poorly fitted or top-dose-only effect, or another doubt; inactive = no such curve, though single readings can be large; an effect the other way counts as inactive or inconclusive.

Key:
[1] = target: Hexokinase-4 (Homo sapiens) + Glucokinase regulatory protein (Homo sapiens) (UniProt P35557+Q14397); assay: qHTS assay for inhibitors of recombinant human GCK-GKRP interaction: HTRF assay (AID 743207);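 also: 0% = DMSO with GCK present and -100% = DMSO wells lacking GCK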
Chain of Hexokinase-4 (Homo sapiens) + Glucokinase regulatory protein (Homo sapiens) (P35557 whole entry, looked up): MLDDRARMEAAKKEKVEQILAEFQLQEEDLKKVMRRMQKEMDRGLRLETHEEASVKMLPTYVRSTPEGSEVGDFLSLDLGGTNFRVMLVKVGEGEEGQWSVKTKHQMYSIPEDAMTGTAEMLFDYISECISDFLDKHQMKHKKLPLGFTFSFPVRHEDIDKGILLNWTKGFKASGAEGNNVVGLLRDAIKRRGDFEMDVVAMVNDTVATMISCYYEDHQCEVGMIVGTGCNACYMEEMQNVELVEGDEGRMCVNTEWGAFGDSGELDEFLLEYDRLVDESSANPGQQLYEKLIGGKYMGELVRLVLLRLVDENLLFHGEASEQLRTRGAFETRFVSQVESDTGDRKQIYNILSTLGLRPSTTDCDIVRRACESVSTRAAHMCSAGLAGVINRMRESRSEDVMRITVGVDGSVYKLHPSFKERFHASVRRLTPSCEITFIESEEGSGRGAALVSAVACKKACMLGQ
Chain of Hexokinase-4 (Homo sapiens) + Glucokinase regulatory protein (Homo sapiens) (Q14397 whole entry, looked up): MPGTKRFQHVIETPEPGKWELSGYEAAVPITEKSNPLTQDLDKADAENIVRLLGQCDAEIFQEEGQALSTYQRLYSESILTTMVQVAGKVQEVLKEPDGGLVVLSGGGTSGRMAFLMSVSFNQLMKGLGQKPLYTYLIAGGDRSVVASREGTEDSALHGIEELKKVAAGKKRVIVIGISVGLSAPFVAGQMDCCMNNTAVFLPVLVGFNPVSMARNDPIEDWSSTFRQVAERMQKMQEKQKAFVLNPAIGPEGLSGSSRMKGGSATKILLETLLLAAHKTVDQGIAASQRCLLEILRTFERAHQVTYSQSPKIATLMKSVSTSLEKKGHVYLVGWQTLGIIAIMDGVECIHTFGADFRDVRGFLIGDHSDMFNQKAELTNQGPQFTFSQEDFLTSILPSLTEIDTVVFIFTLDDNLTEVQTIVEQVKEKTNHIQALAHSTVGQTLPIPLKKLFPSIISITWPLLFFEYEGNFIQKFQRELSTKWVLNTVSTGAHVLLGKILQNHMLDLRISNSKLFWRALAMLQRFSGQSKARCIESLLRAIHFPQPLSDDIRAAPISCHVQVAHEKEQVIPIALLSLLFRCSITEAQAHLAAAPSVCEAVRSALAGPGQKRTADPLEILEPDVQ
Procedure, shortened: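 Titration screening format: recombinant GST-GCK and FLAG-GKRP at 5 nM, S6P at 2 uM, labelled anti-tag antibodies, 60 min at RT, dual-wavelength HTRF readout.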

[2] = qHTS Assay for Identifying Gametocytocidal Compounds (AID 743244); also: potency is read from the fitted curve at half-maximal effect;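 as to max response: % is scaled to controls: 0 for no effect and ±100 for the full control effect; actives lower the fluorescent signal which means gametocytes are killed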; conditions: P. falciparum 3D7 stage III-V gametocytes, alamarBlue, 72 h; max response: stronger effect = lower value
Procedure, shortened: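 P. falciparum 3D7 stage III–V gametocytes (20,000 cells/well) were exposed to compounds for 72 h at 37 °C, 5% CO2. AlamarBlue was then added for 24 h; decreased resorufin fluorescence (Ex 525/Em 598 nm) indicated loss of viability.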

[3] = qHTS profiling of the MIPE4 collection as inhibitors of Plasmodium falciparum (3D7) proliferation (AID 743344; call rule not given here;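 also: scaled between DMSO vehicle wells and 0.29 µM artemisinin as full inhibition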); conditions: P. falciparum 3D7 in erythrocytes, SYBR Green DNA fluorescence, 72 h; at 28.5 µM (top of the series) unless noted
Procedure, shortened: (§1)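 Erythrocytes infected with P. falciparum (0.3% parasitemia, 2.5% hematocrit) incubated with compounds 72 h at 37 C, 5% CO2. Lysis with saponin/Triton buffer containing SYBR Green I, overnight at room temperature in the dark; DNA fluorescence (485/535 nm) normalised to 0.29 uM artemisinin and DMSO.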

[4] = qHTS profiling of the MIPE4 collection as inhibitors of Plasmodium falciparum (DD2) proliferation (AID 743345; call rule not given here); conditions: P. falciparum Dd2 in erythrocytes, SYBR Green DNA, 72 h; at 28.5 µM (top of the series) unless noted
Procedure, shortened: as §1

[5] = qHTS profiling of the MIPE4 collection as inhibitors of Plasmodium falciparum (DD2) proliferation (Rep 2) (AID 743346; call rule not given here); conditions: P. falciparum Dd2 in erythrocytes, SYBR Green DNA, 72 h; at 28.5 µM (top of the series) unless noted
Procedure, shortened: as §1

[6] = qHTS profiling of the MIPE4 collection as inhibitors of Plasmodium falciparum (HB3) proliferation (AID 743347; call rule not given here;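 also: plate controls were DMSO vehicle wells for no effect and artemisinin wells for full effect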); conditions: P. falciparum HB3 in erythrocytes, SYBR Green DNA, 72 h; at 28.5 µM (top of the series) unless noted
Procedure, shortened: as §1

[7] = High-throughput drug toxicity screening in the BPDCN cell line Gen2.2 (AID 1224824; call rule not given here;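 also: cells exposed to compounds for 48 h before reading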); conditions: Gen2.2 BPDCN cells; at 45.8 µM (top of the series) unless noted
Procedure, shortened: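 Readout is ATP luminescence from Gen2.2 cells after two days of drug exposure in serum-containing medium at 37 °C. Values express percent activity, with vehicle defining full signal and 9.2 uM bortezomib defining zero.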

[8] = High-throughput drug toxicity screening in the BPDCN cell line Cal-1 (AID 1224825; call rule not given here); conditions: Cal-1 BPDCN cell viability, qHTS; at 45.8 µM (top of the series) unless noted
Procedure, shortened: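 Cal-1 cells, 500 per well in phenol-red-free RPMI with 10% FBS, exposed to compounds for 48 hours at 37C, 5% CO2. Viability read by CellTiter-Glo luminescence; percent activity normalized to DMSO (100%) and 9.2 uM bortezomib final (0%).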

[9] = qHTS assay for measurement of the activity of small molecule inhibitors on Zika virus induced Caspase-3 activity in human iPSC derived neural progenitor cells (hNPCs) (AID 1224857); also: nearly all actives have a fitted effect of over 65% in size; also: potency is read from the fitted curve at half-maximal effect
Procedure, shortened: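 hNPCs seeded 350 cells/well, cultured 16–20 h; compounds added 1 h before ZIKV (2 FFU/cell), 37 C 6 h. Caspase-Glo 3/7 luminescence after 30 min RT; % inhibition from induction scaled to uninfected (0%) and infected (100%) wells.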

[10] = qHTS assay for measurement of the activity of small molecule inhibitors on Zika virus induced Caspase-3 activity in human astrocytoma cells (AID 1224859);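 also: plate controls were ZIKV-infected untreated cells for no effect and uninfected cells for full effect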
Procedure, shortened: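 Luminescence read-out (Caspase-Glo 3/7, 30 min RT) of caspase activity in SNB-19 cells infected 6 h with ZIKV, 2 FFU/cell, after 1 h compound pretreatment; % inhibition from induction normalised to uninfected (0%) and infected (100%) wells.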

[11] = qHTS Screen of the MIPE 4.0 Collection Against Ewings Sarcoma (RDES) (AID 1259252); also: nearly all actives have a fitted effect of over 35% in size; also: potency is read from the fitted curve at half-maximal effect
Procedure, shortened: (§2)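 Dose series incubated 48 h with cells in RPMI plus 5% FBS, glutamine and penicillin/streptomycin; cell viability then quantified via CellTiter-Glo.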

[12] = qHTS Screen of the MIPE 4.0 Collection Against Ewings Sarcoma (EW8) (AID 1259255); also: nearly all actives have a fitted effect of over 35% in size; also: potency is read from the fitted curve at half-maximal effect;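 as to viability: 100% = DMSO-treated cells and 0% = medium-only wells without cells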
Procedure, shortened: as §2

[13] = qHTS Screen of the MIPE 4.0 Collection Against Ewings Sarcoma (TC32) (AID 1259256); also: nearly all actives have a fitted effect of over 45% in size; also: potency is read from the fitted curve at half-maximal effect
Procedure, shortened: as §2

[14] = qHTS assay to identify small molecule inhibitors of chordoma cells - UCH-1 (AID 1259355); also: % is scaled to controls: 0 for no effect and ±100 for the full control effect; nearly all actives have a fitted effect of over 55% in size
Procedure, shortened: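 Cells (800/well) were seeded and left overnight at 37 C, 5% CO2, then treated with drugs at 15 concentrations plus a combination mix of auranofin, camptothecin, doxorubicin, rubitecan and topotecan. Viability after 48hr was read by CellTiter-Glo luminescence.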

[15] = qHTS assay for cell viability of HEK293 cells (AID 743288); conditions: ATP luminescence (CellTiter-Glo), 18 h; max response: stronger effect = lower value; also: % is scaled to controls: 0 for no effect and ±100 for the full control effect; nearly all actives have a fitted effect of over 50% in size
Procedure, shortened: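 Luminescent ATP quantitation served as the viability read-out. Cells (parental HEK293, 2,000/well) received compounds after at least 5 h at 37 C and were exposed for 18 h before a 30 min room-temperature reagent step.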

[16] = qHTS assay for cell viability of the p53RE-bla HCT-116 cell line (AID 743292); also: % is scaled to controls: 0 for no effect and ±100 for the full control effect; nearly all actives have a fitted effect of over 55% in size
Procedure, shortened: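 CellSensor p53RE-bla HCT-116 cells (4,000/well) pre-incubated 5 h at 37 C, then exposed to compounds in DMSO for 16 h at 37 C. Viability read as ATP content by CellTiter-Glo luminescence after 30 min at room temperature.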

NC(=O)c1ccc2[nH]ccc2c1
outcome [1]: inactive | max response [2]: 11.4% (inactive) | parasite growth, % of DMSO control [3]: 98% | parasite growth remaining, % of DMSO control (lower = more inhibition) [4]: 90.8% | parasite growth, % of control (lower = inhibition) [5]: 122% | growth, % of control [6]: 57.5% | cell viability, % of control (lower = more cytotoxic) [7]: 140% | viability (% of control) [8]: 90.6% | Potency [9]: inactive | Potency [10]: inactive | Potency [11]: inactive | Potency [12]: inactive | Potency [13]: inactive

CCN(C)C(=O)Oc1cccc([C@H](C)N(C)C)c1
max response [2]: -3.35% (inactive) | parasite growth remaining, % of DMSO control (lower = more inhibition) [4]: 17.2% | cell viability, % of control (lower = more cytotoxic) [7]: 97.8% | viability (% of control) [8]: 73.8% | Potency [9]: inactive | Potency [10]: inactive | Potency [11]: inactive | Potency [12]: inactive | Potency [13]: inactive | Potency [14]: inactive

CCCCCCNC(=O)n1cc(F)c(=O)[nH]c1=O
max response [2]: -3.88% (inactive) | parasite growth, % of DMSO control [3]: 59% | parasite growth remaining, % of DMSO control (lower = more inhibition) [4]: 32% | parasite growth, % of control (lower = inhibition) [5]: 30.5% | growth, % of control [6]: 71.2% | cell viability, % of control (lower = more cytotoxic) [7]: 106% | viability (% of control) [8]: 33.8% | Potency [9]: inactive | Potency [10]: inactive | Potency [11]: 13.2 µM (active) | Potency [13]: 18.7 µM (active) | Potency [14]: inactive

N=C(N)c1ccc(OCCCCCOc2ccc(C(=N)N)cc2)cc1
Potency [2]: 6.31 µM (active) | max response [15]: -23.8% (inactive) and -12.7% (inactive) | Potency [16]: inactive | parasite growth, % of DMSO control [3]: 5.02% | parasite growth remaining, % of DMSO control (lower = more inhibition) [4]: 6.09% | growth, % of control [6]: 3.03% | cell viability, % of control (lower = more cytotoxic) [7]: 272% | viability (% of control) [8]: 39.6% | Potency [9]: inactive | Potency [10]: inactive | Potency [11]: 18.7 µM (active) | Potency [12]: 14.8 µM (active) | Potency [14]: inactive

CCN[C@H]1C[C@H](C)S(=O)(=O)c2sc(S(N)(=O)=O)cc21
parasite growth, % of DMSO control [3]: 93.1% | parasite growth remaining, % of DMSO control (lower = more inhibition) [4]: 19.2% | parasite growth, % of control (lower = inhibition) [5]: 117% | growth, % of control [6]: 103% | cell viability, % of control (lower = more cytotoxic) [7]: 71.7% | viability (% of control) [8]: 102% | Potency [9]: inactive | Potency [10]: inactive | Potency [11]: inactive | Potency [12]: inactive | Potency [13]: inactive | Potency [14]: inactive

NC(N)=NC(N)=NCCc1ccccc1
max response [2]: 18.8% (inactive) and 0.965% (inactive) | max response [15]: -5.89% (inactive) and -15.7% (inactive) | Potency [16]: inactive | parasite growth, % of DMSO control [3]: 21.2% | parasite growth remaining, % of DMSO control (lower = more inhibition) [4]: 38.8% | parasite growth, % of control (lower = inhibition) [5]: 47% | growth, % of control [6]: 50.7% | cell viability, % of control (lower = more cytotoxic) [7]: 88% | viability (% of control) [8]: 75.1% | Potency [9]: inactive | Potency [10]: inactive | Potency [11]: 11.8 µM (active) | Potency [12]: 16.6 µM (active) | Potency [14]: inactive

CC(=O)CC(c1ccccc1)c1c(O)c2ccccc2oc1=O (centres undefined)
max response [15]: 0.884% (inactive) | Potency [16]: inactive | cell viability, % of control (lower = more cytotoxic) [7]: 66.7% | viability (% of control) [8]: 60.3% | Potency [9]: inactive and 23.5 µM (active) | Potency [10]: inactive | Potency [11]: inactive | Potency [12]: inactive | Potency [13]: inactive | Potency [14]: inactive
